{
  "source": "the supplement of paper PMC8047044",
  "note": "Counter-ions that a name gives are not always drawn.",
  "data": [
    {"test_system": "Neuro-2a", "assay": "neurite formation score, plate-normalized to DMSO control mean 5.04 (score (0-8 scale)); higher = more or longer neurites", "conditions": "0.1 µM", "procedure": "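Neuro-2a mouse neuroblastoma cells in PLL-coated 96-well plates were pre-treated for 1 h in DMEM(+) with each kinase inhibitor at 0.1 µM, then switched to serum-free DMEM(-) with inhibitor to induce neurite outgrowth and fixed about 2-3 h later. Three blinded observers scored neurite formation from 0 (no neurites) to 8 (long neurites on almost all cells).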", "values": [
      {"compound": "C1=N/C2=N/c3ccc(OCCN4CCCC4)c(c3)COC/C=C/COCc3cccc(c3)C(=C1)N2", "note": "[Pacritinib]", "neurite formation score": 4.92},
      {"compound": "CN1CCN(c2nc(C3=C(c4c[nH]c5ccccc45)C(=O)NC3=O)c3ccccc3n2)CC1", "note": "[Sotrastaurin (AEB071)]", "neurite formation score": 4.92},
      {"compound": "COc1ccc(-c2ccc3c(N4CCOCC4)nc(N4C[C@@H](C)O[C@@H](C)C4)nc3n2)cc1CO", "neurite formation score": 4.25},
      {"compound": "CN(C)CCSSCCNC(=O)C1CCN(C(=O)CSc2ccc(Cl)cc2)CC1", "neurite formation score": 4.58},
      {"compound": "C[C@@H](Oc1ccc2[nH]nc(/C=C/c3cnn(CCO)c3)c2c1)c1c(Cl)cncc1Cl", "neurite formation score": 4.92},
      {"compound": "Cc1cc(C)c(/C=C2\\C(=O)Nc3ccccc32)[nH]1", "note": "[Semaxanib (SU5416)]", "neurite formation score": 5.42},
      {"compound": "Cn1cc(-c2ccc3nnc(C(F)(F)c4ccc5ncccc5c4)n3n2)cn1", "neurite formation score": 4.25},
      {"compound": "CN1CCN(c2ccc(OC(F)(F)F)c(Nc3ncc4c(n3)-c3c(c(C(N)=O)nn3CCO)CC4)c2)CC1", "neurite formation score": 4.42},
      {"compound": "CC1=CC(=O)C(C(C)C)=C/C1=N/OC(=O)c1ccccc1C", "note": "[Poloxin]", "neurite formation score": 5.25},
      {"compound": "Nc1nccc(Oc2ccc(NC(=O)c3c[nH]cc(-c4ccc(F)cc4)c3=O)cc2F)c1Cl", "neurite formation score": 4.92},
      {"compound": "CN1CCN(S(=O)(=O)c2ccc(-c3cnc(N)c(C(=O)Nc4cccnc4)n3)cc2)CC1", "neurite formation score": 4.75},
      {"compound": "C=CC(=O)Nc1cccc(Nc2nc(Nc3ccc(OCCOC)cc3)ncc2F)c1", "neurite formation score": 4.71},
      {"compound": "C=CC(=O)Nc1cccc(Oc2nc(Nc3ccc(N4CCN(C)CC4)cc3)ncc2Cl)c1", "neurite formation score": 4.25},
      {"compound": "CC(C)(C)c1cc(NC(=O)Nc2ccc(-c3cn4c(n3)sc3cc(OCCN5CCOCC5)ccc34)cc2)no1", "note": "[Quizartinib (AC220)]", "neurite formation score": 5.21},
      {"compound": "CCCCCCCCc1ccc(CCC(N)(CO)CO)cc1", "note": "[Fingolimod (FTY720)]", "neurite formation score": 4.25},
      {"compound": "CS(=O)(=O)N1CCC(NC(=O)c2[nH]ncc2NC(=O)c2c(Cl)cccc2Cl)CC1", "neurite formation score": 5.09},
      {"compound": "O=C1NC(=O)/C(=C/c2cccc(C(F)(F)F)c2)S1", "neurite formation score": 4.92},
      {"compound": "CCCCCCCCCCCC(=O)OCC(CO)OC(=O)CCCCCCCCCCC", "note": "(stereo unspecified) [1,2-Dilauroyl-sn-glycerol]", "neurite formation score": 5.08},
      {"compound": "CN1C/C=C/CCOc2cccc(c2)-c2ccnc(n2)Nc2cccc(c2)C1", "neurite formation score": 4.42},
      {"compound": "Cc1cc(CN2CCN(c3c(Br)cnc4nc(-c5ccc(N6CCN(C)CC6)cc5)[nH]c34)CC2)no1", "neurite formation score": 4.76},
      {"compound": "Brc1c(Br)c(Br)c2n[nH]nc2c1Br", "neurite formation score": 5.09},
      {"compound": "CO[C@H]1C[C@@H]2CC[C@@H](C)[C@@](O)(O2)C(=O)C(=O)N2CCCC[C@H]2C(=O)O[C@H]([C@H](C)C[C@@H]2CC[C@@H](OP(C)(C)=O)[C@H](OC)C2)CC(=O)[C@H](C)/C=C(\\C)[C@@H](O)[C@@H](OC)C(=O)[C@H](C)C[C@H](C)/C=C/C=C/C=C/1C", "note": "[Ridaforolimus (Deforolimus, MK-8669)]", "neurite formation score": 1.42},
      {"compound": "COc1cc(F)c(F)c(Nc2ccc(I)cc2F)c1NS(=O)(=O)C1(C[C@H](O)CO)CC1", "note": "[Refametinib]", "neurite formation score": 3.42},
      {"compound": "Cc1cc(Nc2cc(N3CCN(C)CC3)nc(/C=C/c3ccccc3)n2)n[nH]1", "note": "[ENMD-2076 L-(+)-Tartaric acid]", "neurite formation score": 4.76},
      {"compound": "N=C(N)NC(=N)NCCc1ccccc1", "note": "[Phenformin HCl]", "neurite formation score": 4.76},
      {"compound": "O=C(c1cccc(Cl)c1F)N1CCN(Cc2cccc(Nc3nccs3)n2)CC1", "neurite formation score": 1.42},
      {"compound": "Cc1[nH]c(/C=C2\\C(=O)Nc3ccc(S(=O)(=O)N(C)c4cccc(Cl)c4)cc32)c(C)c1C(=O)N1CCN(C)CC1", "neurite formation score": 5.04},
      {"compound": "N#Cc1cccc(-c2c[nH]c3ncnc(N4CCOCC4)c23)c1", "neurite formation score": 4.75},
      {"compound": "COc1cc(-c2cc(-c3ccc(N4CCNCC4)cc3)cnc2C)cc(OC)c1OC", "neurite formation score": 5.09},
      {"compound": "Cc1ccc(S(=O)(=O)Nc2nc3ccccc3nc2Nc2ccc3nsnc3c2)cc1", "neurite formation score": 4.09},
      {"compound": "CC(C)CCN1c2nc(Nc3cc(F)c(O)c(F)c3)ncc2N(C)C(=O)C1C", "note": "(stereo unspecified)", "neurite formation score": 3.42},
      {"compound": "COc1cc(C(=O)NC2CCN(C)CC2)c(F)cc1Nc1ncc2c(n1)N(C1CCCC1)CC(F)(F)C(=O)N2C", "neurite formation score": 5.08},
      {"compound": "NC(=S)N/N=C/c1ncccc1N", "note": "[Triapine]", "neurite formation score": 3.75},
      {"compound": "CC(C)[C@H](CO)Nc1nc(Nc2ccc(C(=O)O)c(Cl)c2)c2ncn(C(C)C)c2n1", "note": "[Purvalanol B]", "neurite formation score": 4.92},
      {"compound": "CCCCCCCCCCCCc1ccc(S(=O)(=O)Nc2nncs2)cc1", "neurite formation score": 5.54},
      {"compound": "Cc1cc(N2CCOCC2)cc2[nH]c(-c3c(NC[C@@H](O)c4cccc(Cl)c4)cc[nH]c3=O)nc12", "neurite formation score": 4.71}
    ]}
  ]
}
